# Records with an inconclusive call do not appear. Activity calls are given as the source filed them. The calls were made as follows, unless noted: active = hit-call score of the fitted dose curve at least 0.9, where 1 is the maximum; inconclusive = response in the unintended direction; inactive = score below 0.9.
# Legend:
# [1] = ATG_M_19_TRANS: Attagene TRANS-FACTORIAL HepG2 Assay for M19 Transcription Factor (Internal Marker) (AID 2282974); conditions: HepG2 Attagene TRANS-FACTORIAL M19 internal marker reporter
# Method in brief: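 Measured here: internal-marker reporter transcript from HepG2 cells transfected with MRTUs, harvested at 24 h. cDNA PCR products were 6-FAM labelled by primer extension, cut with HpaI for 2 h at 37 C, and resolved by CE.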
# [2] = ATG_GAL4_TRANS: Attagene TRANS-FACTORIAL HepG2 Assay for GAL4 (Internal Marker) (AID 2282976); conditions: HepG2 Attagene TRANS GAL4 internal marker reporter
# Method in brief: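 In transfected human HepG2 liver cells dosed 24 h, GAL4 reporter mRNA serves as a baseline marker. Detection by RT-PCR with fluorescent capillary electrophoresis, activity fitted upward relative to DMSO.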
# [3] = biological target: Nuclear receptor subfamily 4 group A member 2 (Homo sapiens) (UniProt P43354); test: ATG_NURR1_TRANS: Attagene TRANS-FACTORIAL HepG2 Assay for human Nuclear Receptor Related Protein 1 (NURR1) (AID 2282985); conditions: HepG2 Attagene TRANS reporter, mRNA readout
# Method in brief: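 Measures transcriptional activation by an exogenous NR-Gal4 chimera in transfected HepG2 liver cells. After 24 h, reporter RNA is reverse-transcribed, amplified and resolved by capillary electrophoresis; DMSO defines baseline.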
# [4] = biological target: human Peroxisome Proliferator-activated Receptor delta (PPARd), PPARD (gene 5467) (UniProt Q03181); test: ATG_PPARd_TRANS: Attagene TRANS-FACTORIAL HepG2 Assay for human Peroxisome Proliferator-activated Receptor delta (PPARd) (AID 2283002)
# Method in brief: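 Cell-based TRANS reporter: HepG2, transient MRTU transfection, 24 h exposure. Readout = reporter mRNA (RT-PCR/CE, 6-FAM). Gain-of-signal fit vs DMSO control.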
# [5] = biological target: Peroxisome proliferator-activated receptor gamma (Homo sapiens) (UniProt P37231); test: ATG_PPARg_TRANS: Attagene TRANS-FACTORIAL HepG2 Assay for human Peroxisome Proliferator-activated Receptor-gamma (PPARg) (AID 2283007)
# Method in brief: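 Multiplexed reporter transcription units in HepG2, 24 h dosing, reporter transcripts quantified by fluorescent RT-PCR and capillary electrophoresis. Increase over DMSO scored.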
# [6] = biological target: human RAR-related Orphan Receptor beta (RORb), RORB (gene 6096) (UniProt Q92753); test: ATG_RORb_TRANS: Attagene TRANS-FACTORIAL HepG2 Assay for human RAR-related Orphan Receptor beta (RORb) (AID 2283010)
# Method in brief: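 Multiplexed transcription-factor reporter assay: HepG2 cells transiently carrying NR-Gal4/GAL4-UAS constructs, 24 h treatment, mRNA quantified by RT-PCR plus capillary electrophoresis fluorescence; activity scored as induction over DMSO.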
# [7] = biological target: human RAR-related Orphan Receptor gamma (RORg), RORC (gene 6097) (UniProt P51449); test: ATG_RORg_TRANS: Attagene TRANS-FACTORIAL HepG2 Assay for human RAR-related Orphan Receptor gamma (RORg) (AID 2283011)
# Method in brief: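 Reporter transcripts from a transfected RORg-GAL4 chimera in HepG2 cells were quantified 24 h after dosing by RT-PCR, 6-FAM labelling, HpaI digestion and capillary electrophoresis; increases over DMSO baseline were fitted.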
# [8] = biological target: human Thyroid Receptor alpha (THRa1), THRA (gene 7067) (UniProt P10827); test: ATG_THRa1_TRANS: Attagene TRANS-FACTORIAL HepG2 Assay for human Thyroid Receptor alpha (THRa1) (AID 2283014)
# Method in brief: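 Transcripts from GAL4-UAS-driven reporters, measured after 24 h compound exposure by RT-PCR plus capillary electrophoresis of 6-FAM-labeled fragments, were fitted for gain of signal relative to DMSO. Cells: transiently transfected HepG2 expressing NR-Gal4 chimeras.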
# [9] = biological target: human Vitamin D Receptor (VDR), VDR (gene 7421) (UniProt P11473); test: ATG_VDR_TRANS: Attagene TRANS-FACTORIAL HepG2 Assay for human Vitamin D Receptor (VDR) (AID 2283022)
# Method in brief: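 Transactivation by an exogenous VDR-Gal4 chimera in transiently transfected HepG2 cells was measured as reporter transcript level 24 hours after chemical treatment. RT-PCR products were analysed by capillary electrophoresis and fitted in the positive direction relative to DMSO.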
# [10] = TOX21_p53_BLA_p4_viability: Viability Assessment in the Tox21 HCT-116 p53 Agonism Beta-lactamase Assay, Phase 4 (AID 2283597);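 also: hits lower the luminescence signal meaning cytotoxicity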
# Method in brief: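 Cytotoxicity as reduced cellular ATP (CellTiter-Glo luminescence, 30 min room temperature), measured in the same wells following the CCF4 FRET p53 reading. Human HCT-116 cells received compounds in DMSO (217-fold dilution) for 16 h.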
# [11] = CCTE_Harrill_HTTr_Viability_MCF7: CCTE's 6-hour Cell Viability Assessment for the High-Throughput Transcriptomics (HTTr) Platform, in MCF-7 cells cultured in DMEM + 10% fetal bovine serum, Harrill Lab (AID 2284010; active = hit-call score of the fitted dose curve at least 0.9, where 1 is the maximum; inactive = score below 0.9)
# Method in brief: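 Eight-point concentration series, six-hour exposure. Propidium iodide exclusion imaged to assess membrane integrity as a cytotoxicity readout; bidirectional fitting was done with DMSO as negative control and activity baseline.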
# [12] = CCTE_Harrill_HTTr_Apoptosis_MCF7: CCTE's 6-hour Apoptosis Assessment for the High-Throughput Transcriptomics (HTTr) Platform, in MCF-7 cells cultured in DMEM + 10% fetal bovine serum, Harrill Lab (AID 2284011; active = hit-call score of the fitted dose curve at least 0.9, where 1 is the maximum; inactive = score below 0.9)
# Method in brief: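 High-content imaging of CellEvent Caspase 3/7 Green signal follows a six-hour exposure, with eight concentrations per chemical. MCF-7 cells grown in DMEM plus 10% fetal bovine serum; activity fitted in both directions against DMSO.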
# [13] = biological target: Nuclear receptor subfamily 1 group I member 3 (Homo sapiens) (UniProt Q14994); test: ATG_CAR_TRANS: Attagene TRANS-FACTORIAL HepG2 Assay for human Constitutive Androstane Receptor (CAR) (AID 2282969); conditions: HepG2 Attagene TRANS-FACTORIAL CAR reporter;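 also: activators raise reporter mRNA above DMSO so AC50 marks induction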
# Method in brief: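 Signal is reporter mRNA induction relative to DMSO, measured 24 h after dosing by RT-PCR with fluorescent primer extension and capillary electrophoresis. Human HepG2 liver cells carried transiently transfected chimeric NR-Gal4/GAL4-UAS reporter constructs.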
# [14] = biological target: Glucocorticoid receptor (Homo sapiens) (UniProt P04150); test: ATG_GR_TRANS: Attagene TRANS-FACTORIAL HepG2 Assay for human Glucocorticoid Receptor (GR) (AID 2282978); conditions: HepG2 Attagene TRANS GR reporter, mRNA transcription;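 also: activators score as hits since higher reporter transcript over DMSO is fitted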
# Method in brief: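 Measurement of GAL4-UAS-driven reporter mRNA in human HepG2 liver cells 24 h post-dosing, using RT-PCR with fluorescent labelling and capillary electrophoresis; the transfected constructs report exogenous NR-GAL4 chimera activity, fitted upward against DMSO.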
# [15] = biological target: Oxysterols receptor LXR-beta (Homo sapiens) (UniProt P55055); test: ATG_LXRb_TRANS: Attagene TRANS-FACTORIAL HepG2 Assay for human Liver X Receptor beta (LXRb) (AID 2282981); conditions: HepG2 Attagene TRANS GAL4-LXRb reporter, mRNA
# Method in brief: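 After 24 h of chemical treatment, transfected HepG2 cells yield total RNA; reporter cDNA is PCR-amplified, FAM-labelled, HpaI-cut and run on capillary electrophoresis. Signal reflects chimeric LXRb-Gal4 activity on GAL4-UAS reporters.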
# [16] = biological target: Oxysterols receptor LXR-alpha (Homo sapiens) (UniProt Q13133); test: ATG_LXRa_TRANS: Attagene TRANS-FACTORIAL HepG2 Assay for human Liver X Receptor alpha (LXRa) (AID 2282980); conditions: HepG2 Attagene TRANS reporter, LXRa transactivation
# Method in brief: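 Chemical-induced reporter mRNA measured by RT-PCR with fluorescent labelling and capillary electrophoresis after 24 h dosing of transiently transfected HepG2 cells expressing exogenous NR-Gal4 chimeras; increases scored against DMSO baseline.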
# [17] = ATG_NF_kB_CIS: Attagene CIS-FACTORIAL HepG2 Assay for human Nuclear Factor Kappa B (NF-kB) (AID 2282991; active = hit-call score of the fitted dose curve at least 0.9, where 1 is the maximum; inactive = score below 0.9); conditions: HepG2 Attagene cis-factorial NF-kB reporter mRNA; actives raise or lower the signal
# Method in brief: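 HepG2, transient multi-reporter transfection, cis promoter elements (endogenous TFs). 24 h exposure. Total RNA → RT → PCR → 6-FAM label → HpaI → CE. Gain/loss vs DMSO.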
# [18] = ATG_VDRE_CIS: Attagene CIS-FACTORIAL HepG2 Assay for human Vitamin D Receptor Element (VDRE) (AID 2282968; active = hit-call score of the fitted dose curve at least 0.9, where 1 is the maximum; inactive = score below 0.9); conditions: HepG2 VDRE cis-reporter transcription, actives raise or lower the signal
# Method in brief: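 Measures endogenous factor activity through cis-element-driven reporter transcripts in transiently transfected HepG2. Cells are treated 24 h; reporter mRNA is quantified by RT-PCR and capillary electrophoresis; fitting is bidirectional.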
# Sequence of human Vitamin D Receptor (VDR), VDR (gene 7421) (P11473 whole entry, looked up, the tested form may be a part): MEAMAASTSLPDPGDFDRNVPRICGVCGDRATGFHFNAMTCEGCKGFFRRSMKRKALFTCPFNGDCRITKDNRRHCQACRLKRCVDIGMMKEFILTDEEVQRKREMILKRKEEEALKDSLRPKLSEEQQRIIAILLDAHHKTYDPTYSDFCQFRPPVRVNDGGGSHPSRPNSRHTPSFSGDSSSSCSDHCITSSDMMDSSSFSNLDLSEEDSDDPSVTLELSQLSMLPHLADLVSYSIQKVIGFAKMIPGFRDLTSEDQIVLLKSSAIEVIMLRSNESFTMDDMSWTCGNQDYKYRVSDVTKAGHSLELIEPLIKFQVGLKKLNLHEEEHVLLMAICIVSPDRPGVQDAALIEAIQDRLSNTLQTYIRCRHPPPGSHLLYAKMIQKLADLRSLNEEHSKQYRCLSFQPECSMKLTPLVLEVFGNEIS
# Sequence of human Thyroid Receptor alpha (THRa1), THRA (gene 7067) (P10827 whole entry, looked up, the tested form may be a part): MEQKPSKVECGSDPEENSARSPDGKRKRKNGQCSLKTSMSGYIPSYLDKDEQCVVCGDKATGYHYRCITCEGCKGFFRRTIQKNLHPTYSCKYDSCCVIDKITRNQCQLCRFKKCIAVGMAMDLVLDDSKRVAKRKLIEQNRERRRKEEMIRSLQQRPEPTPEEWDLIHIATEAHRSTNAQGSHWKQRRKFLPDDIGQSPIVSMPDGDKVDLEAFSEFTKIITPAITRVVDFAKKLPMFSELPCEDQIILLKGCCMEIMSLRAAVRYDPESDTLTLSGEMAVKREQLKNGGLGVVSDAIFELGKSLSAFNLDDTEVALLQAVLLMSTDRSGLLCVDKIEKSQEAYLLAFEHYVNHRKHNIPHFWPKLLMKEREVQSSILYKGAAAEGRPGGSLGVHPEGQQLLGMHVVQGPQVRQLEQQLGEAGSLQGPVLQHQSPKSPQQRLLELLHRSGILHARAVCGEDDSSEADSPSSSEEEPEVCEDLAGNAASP
# Sequence of Oxysterols receptor LXR-alpha (Homo sapiens) (Q13133 whole entry, looked up, the tested form may be a part): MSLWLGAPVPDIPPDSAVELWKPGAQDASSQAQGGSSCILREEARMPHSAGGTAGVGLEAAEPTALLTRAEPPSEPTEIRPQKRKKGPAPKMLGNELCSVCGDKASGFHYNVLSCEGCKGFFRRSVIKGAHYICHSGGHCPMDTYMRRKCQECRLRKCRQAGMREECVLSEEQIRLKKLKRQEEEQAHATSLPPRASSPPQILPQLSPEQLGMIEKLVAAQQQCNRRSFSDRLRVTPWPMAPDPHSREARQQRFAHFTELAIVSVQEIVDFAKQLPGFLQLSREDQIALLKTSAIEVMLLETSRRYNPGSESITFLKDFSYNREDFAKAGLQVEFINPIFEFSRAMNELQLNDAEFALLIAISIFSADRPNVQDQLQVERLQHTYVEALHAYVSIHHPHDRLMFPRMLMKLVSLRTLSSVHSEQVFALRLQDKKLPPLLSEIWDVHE
# Sequence of human RAR-related Orphan Receptor gamma (RORg), RORC (gene 6097) (P51449 whole entry, looked up, the tested form may be a part): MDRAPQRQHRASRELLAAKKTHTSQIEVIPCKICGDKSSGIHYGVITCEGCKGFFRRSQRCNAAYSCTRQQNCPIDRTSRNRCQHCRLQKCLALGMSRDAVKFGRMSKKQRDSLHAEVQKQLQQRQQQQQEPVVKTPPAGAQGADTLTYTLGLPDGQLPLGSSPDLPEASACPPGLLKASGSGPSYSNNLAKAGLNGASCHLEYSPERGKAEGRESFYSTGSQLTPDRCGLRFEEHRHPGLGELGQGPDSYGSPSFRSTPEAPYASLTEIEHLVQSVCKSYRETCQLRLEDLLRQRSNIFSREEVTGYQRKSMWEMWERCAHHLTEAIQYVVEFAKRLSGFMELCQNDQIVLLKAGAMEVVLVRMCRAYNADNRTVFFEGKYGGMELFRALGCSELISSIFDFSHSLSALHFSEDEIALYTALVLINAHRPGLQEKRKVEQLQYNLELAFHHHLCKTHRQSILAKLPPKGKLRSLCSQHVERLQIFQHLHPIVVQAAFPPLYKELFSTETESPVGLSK
# Sequence of Oxysterols receptor LXR-beta (Homo sapiens) (P55055 whole entry, looked up, the tested form may be a part): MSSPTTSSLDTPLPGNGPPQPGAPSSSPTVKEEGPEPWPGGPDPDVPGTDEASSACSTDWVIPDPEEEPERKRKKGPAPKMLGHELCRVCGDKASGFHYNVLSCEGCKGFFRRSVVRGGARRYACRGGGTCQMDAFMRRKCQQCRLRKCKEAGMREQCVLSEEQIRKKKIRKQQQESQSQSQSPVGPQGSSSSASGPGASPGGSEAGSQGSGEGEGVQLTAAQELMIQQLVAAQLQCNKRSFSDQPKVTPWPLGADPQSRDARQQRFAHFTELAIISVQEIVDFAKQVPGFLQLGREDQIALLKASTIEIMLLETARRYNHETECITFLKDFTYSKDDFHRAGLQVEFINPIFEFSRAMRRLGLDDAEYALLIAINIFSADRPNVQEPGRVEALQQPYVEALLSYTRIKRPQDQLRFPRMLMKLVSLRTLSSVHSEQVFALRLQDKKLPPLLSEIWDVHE
# Sequence of human RAR-related Orphan Receptor beta (RORb), RORB (gene 6096) (Q92753 whole entry, looked up, the tested form may be a part): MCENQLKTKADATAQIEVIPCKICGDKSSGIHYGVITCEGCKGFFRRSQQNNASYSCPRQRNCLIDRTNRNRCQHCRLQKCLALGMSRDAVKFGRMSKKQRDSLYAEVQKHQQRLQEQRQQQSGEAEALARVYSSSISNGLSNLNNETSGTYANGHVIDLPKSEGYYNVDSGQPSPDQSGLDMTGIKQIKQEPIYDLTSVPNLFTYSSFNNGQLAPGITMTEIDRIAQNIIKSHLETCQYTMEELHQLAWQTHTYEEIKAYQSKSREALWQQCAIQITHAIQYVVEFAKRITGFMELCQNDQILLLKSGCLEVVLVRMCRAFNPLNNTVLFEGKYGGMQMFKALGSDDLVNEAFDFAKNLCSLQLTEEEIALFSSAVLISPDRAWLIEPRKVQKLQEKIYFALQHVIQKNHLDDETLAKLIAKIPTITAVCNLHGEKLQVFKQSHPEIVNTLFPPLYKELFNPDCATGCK
# Sequence of Nuclear receptor subfamily 1 group I member 3 (Homo sapiens) (Q14994 whole entry, looked up, the tested form may be a part): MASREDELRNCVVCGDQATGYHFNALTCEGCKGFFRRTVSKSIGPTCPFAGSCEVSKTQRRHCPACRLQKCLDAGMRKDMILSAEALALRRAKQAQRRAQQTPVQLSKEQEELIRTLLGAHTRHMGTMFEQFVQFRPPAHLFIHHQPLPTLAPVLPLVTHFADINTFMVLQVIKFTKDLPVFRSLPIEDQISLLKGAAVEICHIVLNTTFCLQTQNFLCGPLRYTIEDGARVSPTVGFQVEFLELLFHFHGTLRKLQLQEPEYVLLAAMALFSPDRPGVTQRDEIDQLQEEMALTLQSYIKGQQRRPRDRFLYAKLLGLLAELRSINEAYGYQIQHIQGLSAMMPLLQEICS
# Sequence of human Peroxisome Proliferator-activated Receptor delta (PPARd), PPARD (gene 5467) (Q03181 whole entry, looked up): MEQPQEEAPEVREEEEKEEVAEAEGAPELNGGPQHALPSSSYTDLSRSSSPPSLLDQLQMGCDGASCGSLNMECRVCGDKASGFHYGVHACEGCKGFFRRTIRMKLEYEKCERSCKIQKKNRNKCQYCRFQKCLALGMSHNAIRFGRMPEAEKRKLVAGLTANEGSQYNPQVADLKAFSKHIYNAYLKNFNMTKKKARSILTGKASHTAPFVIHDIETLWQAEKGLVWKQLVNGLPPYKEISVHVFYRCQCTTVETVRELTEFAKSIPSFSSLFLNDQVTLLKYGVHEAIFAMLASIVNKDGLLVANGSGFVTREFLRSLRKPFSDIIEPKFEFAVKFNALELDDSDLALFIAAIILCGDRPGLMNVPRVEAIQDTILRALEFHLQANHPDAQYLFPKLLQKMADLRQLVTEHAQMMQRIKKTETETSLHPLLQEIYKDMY
# Sequence of Peroxisome proliferator-activated receptor gamma (Homo sapiens) (P37231 whole entry, looked up): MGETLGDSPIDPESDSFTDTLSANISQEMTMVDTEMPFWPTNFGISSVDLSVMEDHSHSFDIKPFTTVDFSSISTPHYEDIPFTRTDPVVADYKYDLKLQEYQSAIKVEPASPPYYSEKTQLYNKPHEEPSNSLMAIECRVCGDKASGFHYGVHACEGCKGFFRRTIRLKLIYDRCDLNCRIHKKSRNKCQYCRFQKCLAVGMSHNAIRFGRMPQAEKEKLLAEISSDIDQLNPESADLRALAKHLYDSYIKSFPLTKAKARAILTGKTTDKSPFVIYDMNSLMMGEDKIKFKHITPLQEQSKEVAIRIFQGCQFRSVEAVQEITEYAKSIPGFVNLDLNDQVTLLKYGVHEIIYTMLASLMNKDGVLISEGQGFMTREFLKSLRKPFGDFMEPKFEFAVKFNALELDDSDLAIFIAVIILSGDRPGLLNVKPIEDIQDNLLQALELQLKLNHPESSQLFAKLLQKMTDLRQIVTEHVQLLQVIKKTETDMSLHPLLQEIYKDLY
# Sequence of Nuclear receptor subfamily 4 group A member 2 (Homo sapiens) (P43354 whole entry, looked up, the tested form may be a part): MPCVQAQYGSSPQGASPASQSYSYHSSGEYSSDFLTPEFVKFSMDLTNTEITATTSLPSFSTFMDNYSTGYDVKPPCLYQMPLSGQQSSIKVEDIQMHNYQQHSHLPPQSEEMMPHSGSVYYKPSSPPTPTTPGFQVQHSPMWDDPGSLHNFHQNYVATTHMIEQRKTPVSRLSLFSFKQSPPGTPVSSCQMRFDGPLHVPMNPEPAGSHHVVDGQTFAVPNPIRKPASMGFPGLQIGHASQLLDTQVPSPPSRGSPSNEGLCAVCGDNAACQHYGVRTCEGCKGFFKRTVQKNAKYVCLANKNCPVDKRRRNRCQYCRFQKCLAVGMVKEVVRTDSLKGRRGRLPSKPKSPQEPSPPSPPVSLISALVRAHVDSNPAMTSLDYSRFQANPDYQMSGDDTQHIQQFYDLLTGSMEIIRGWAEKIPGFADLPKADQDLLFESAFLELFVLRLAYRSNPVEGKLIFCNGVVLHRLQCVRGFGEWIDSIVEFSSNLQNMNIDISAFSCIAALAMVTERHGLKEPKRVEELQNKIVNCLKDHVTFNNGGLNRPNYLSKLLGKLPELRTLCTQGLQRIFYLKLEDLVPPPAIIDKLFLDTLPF
compound,measurement,setting,value
O=C(O)c1cc(Cl)cc(Cl)c1O,outcome,[1],inactive
same,outcome,[2],inactive
same,outcome,[3],inactive
same,outcome,[4],inactive
same,AC50,[5],100 µM (active)
same,outcome,[6],inactive
same,outcome,[7],inactive
same,outcome,[8],inactive
same,outcome,[9],inactive
same,outcome,[10],inactive
same,outcome,[11],inactive
same,outcome,[12],inactive
CCC(C)=NO,outcome,[13],inactive
same,outcome,[1],inactive
same,outcome,[14],inactive
same,outcome,[15],inactive
same,outcome,[7],inactive
same,outcome,[8],inactive
same,outcome,[9],inactive
same,outcome,[11],inactive
same,outcome,[12],inactive
CC1=C(CC(=O)O)c2cc(F)ccc2/C1=C\c1ccc(S(C)=O)cc1 (stereo not given),outcome,[13],inactive
same,outcome,[1],inactive
same,outcome,[16],inactive
same,outcome,[3],inactive
same,outcome,[17],inactive
same,outcome,[4],inactive
same,AC50,[5],24.2 µM (active)
same,outcome,[6],inactive
same,outcome,[8],inactive
same,outcome,[10],inactive
same,outcome,[11],inactive
same,outcome,[12],inactive
CCC(C)C1N=C(C)C(C)S1 (stereo not given),outcome,[2],inactive
same,outcome,[14],inactive
same,outcome,[16],inactive
same,outcome,[15],inactive
same,outcome,[17],inactive
same,outcome,[4],inactive
same,outcome,[8],inactive
same,outcome,[10],inactive
CC[N+](CC)(CC(=O)Nc1c(C)cccc1C)Cc1ccccc1 (tested in a mixture with another compound),outcome,[2],inactive
same,outcome,[6],inactive
same,outcome,[11],inactive
same,outcome,[12],inactive
COc1cccc(OC)c1C(=O)O,outcome,[18],inactive
same,outcome,[13],inactive
same,outcome,[16],inactive
same,outcome,[15],inactive
same,outcome,[7],inactive
same,outcome,[9],inactive
same,outcome,[10],inactive
CC(C)CC(=O)CC(C)C,outcome,[2],inactive
same,outcome,[17],inactive
same,outcome,[6],inactive
same,outcome,[7],inactive
same,outcome,[9],inactive
same,outcome,[10],inactive
same,outcome,[11],inactive
same,outcome,[12],inactive

# Source: PubChem BioAssay (EPA / NIEHS)
